The source of these data is PubChem BioAssay (NCATS).

Structures are written as SMILES. Records with an inconclusive call do not appear. Where a call stands in place of a potency, no number is given. Activity calls are given as the source filed them. Calls follow the shape of the dose curve; as a rule, active = well fitted inhibition curve with a large enough effect; inconclusive = small, poorly fitted or top-dose-only effect; inactive = flat fitted curve, though single readings scatter.

Chain of Calcium and integrin-binding protein 1 (Homo sapiens) (Q99828 whole entry, looked up): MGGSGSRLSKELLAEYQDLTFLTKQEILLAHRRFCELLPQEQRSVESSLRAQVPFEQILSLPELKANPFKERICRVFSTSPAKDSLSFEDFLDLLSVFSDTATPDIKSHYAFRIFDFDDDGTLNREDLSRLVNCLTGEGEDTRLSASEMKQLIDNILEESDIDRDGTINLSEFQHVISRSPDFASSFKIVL

This assay deals with Calcium and integrin-binding protein 1 (Homo sapiens) (UniProt Q99828). The experiment in a line: Primary qHTS for Identification of Calcium Integrin Binding Protein 1 (CIB1) Competitor (AID 1508620).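 Also: GST tagged CIB1 binding a fluorescein labelled alphaIIb integrin peptide tracer; top concentration of the series differs between compounds.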 As to conditions: CIB1-GST / FITC-alphaIIb peptide fluorescence polarization; series mostly up to 114 µM. In short, it runs like this:
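Fluorescence polarization competition: CIB1-GST (1 uM final) preincubated with compound 15 min at room temperature, then FITC-labeled alphaIIb peptide (100 nM final) added for another 15 min. Polarization read at Ex 480/Em 540.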
On the technique in general: Quantitative high-throughput screening tests each substance at several concentrations.
Take `CC(C)=CCCC1(C)C2CCC1(C)C(O)C2` (centres undefined): the Potency entry is “inactive”.

For `CNCCN1CCC(c2cc(CN(C)C(=O)c3cccc(Oc4ccccc4)c3)ccn2)CC1`, the Potency result is “inactive”.

Regarding `C=C1CO[C@@]2(O[C@H]3CC4C5CC=C6C[C@@H](O)C[C@@H](O[C@@H]7OC[C@H](O)[C@H](O[C@@H]8OC[C@@H](O)[C@H](O)[C@H]8O)[C@H]7O[C@@H]7O[C@@H](C)[C@H](OC(C)=O)[C@@H](OC(C)=O)[C@H]7OC(C)=O)[C@]6(C)C5CC[C@]4(C)[C@@H]3[C@@H]2C)[C@@H](O)[C@H]1OC1OC(C)C(O)C(O)C1O` (some centres undefined), the activity change, negative = inhibition is -5.12% [at 12.4 µM] (inactive).

On to `O=C(c1ccc(F)cc1)N1CCCC(c2nc(-c3ccc(F)cc3)no2)C1` (centres undefined), for which the Potency result is “inactive”.

Regarding `CC(=O)O[C@H]1CC2C(COC(=O)CC(C)C)=CO[C@@H](OC(=O)CC(C)C)C2[C@]12CO2` (some centres undefined), the Potency result is “inactive”.

For the molecule `COc1cc(C(=O)O)ccc1NC(=O)C1NC(CC(C)(C)C)C(C#N)(c2ccc(Cl)cc2F)C1c1cccc(Cl)c1F` (centres undefined), the Potency entry is “inactive”.

For `Cc1cc(-c2nc3cc(F)ccc3s2)ccc1NC(=O)[C@@H](N)CCCCN`, the Potency entry is “inactive”.

As to `CC1(C)C2CCC(CO[C@@H]3O[C@H](CO[C@@H]4OC[C@](O)(CO)[C@H]4O)[C@@H](O)[C@H](O)[C@H]3O)C1C2` (some centres undefined), the Potency entry was “inactive”.

Consider `COc1ccccc1C(=O)Nc1cc2c(cc1N1CCCC1)n(C)c(=O)n2C`, for which the Potency result was “inactive”.

`CC1CCC(=O)CC(SCC(O)C(=O)O)CCC(=O)O1` (centres undefined): the Potency entry was “inactive”.

`C=C1CC2[C@@]3(C)C=CC(=O)C(C)(C)C3=C(O)C(=O)[C@@]2(C)C2(C(=O)OC)C(=O)C(C)OC(=O)[C@@]12C` (some centres undefined): the Potency result was “inactive”.

On to `O=C1C[C@]23C=CCN4CCC5c6cc7c(cc6N1[C@@]5(CC2)C43)OCO7` (some centres undefined), for which the Potency entry is “inactive”.

`COc1ccc(N(C(=O)Nc2c(C)cccc2C)c2cc(Nc3ccc(N4CCN(C)CC4)cc3)ncn2)c(OC)c1`: the Potency entry is “inactive”.

As to `CC(=O)OC1CCC2(C)C(CCC3(C)C2CC=C2C4C(C)C(C)CCC4(C)CCC23C)C1(C)C(=O)O` (centres undefined), the Potency entry was “inactive”.

Consider `CCN(Cc1ccccc1)C(=O)Cn1c(=O)n(C)c2cnc(-c3ccccc3)nc21`, for which the Potency result was “inactive”.

Consider `CC(=O)O[C@@H]1CC[C@@]2(C)[C@H](CC[C@@H]3[C@@H]2C[C@H](OC(C)=O)[C@]2(C)[C@@H](C(C)=O)CC[C@@H]32)C1`, for which the Potency entry was “inactive”.

Take `COc1cc(N2CCC(N3CCN(C)CC3)CC2)ccc1Nc1ncc(Cl)c(Nc2ccccc2P(C)(C)=O)n1`: the Potency entry was “inactive”.

As for `COC1CC(=O)C23C(=O)NC(Cc4c[nH]c5ccccc45)C2C(C)C2(C)OC2C3/C=C/CC(C)CC1O` (centres undefined), the Potency result is “inactive”.

In the case of `CC1=CC2/C=C(\C)CCC(O)C/C=C/C(=O)OC23C(=O)NC(CC(C)C)C3C1C` (centres undefined), the Potency entry is “inactive”.

Regarding `COc1cc(/C=C2\CCCN([C@@H](C)c3ccc(F)cc3)C2=O)ccc1-n1cnc(C)c1`, the Potency result is “inactive”.

For the molecule `CCC/C=C/c1cc2c(C=O)c(O)c(CC=C(C)C)cc2o1`, the Potency entry was “inactive”.

On to `Nc1nc(Nc2ccc3c(c2)CCC(N2CCCC2)CC3)nn1-c1cc2c(nn1)-c1ccccc1CCC2` (centres undefined), for which the Potency entry was “inactive”.

For the molecule `C=C1C(=O)OC2CC3(C)C(O)C(=O)C=C(C)C3CC12` (centres undefined), the Potency entry was “inactive”.

`CNCCC(c1cccs1)c1ccc(O)c2ccccc12` (centres undefined): the Potency result was “inactive”.

For the molecule `CC(C)=CCc1cc2c(cc1O)OC[C@H]1c3ccc(O)cc3O[C@@H]21`, the Potency entry was “inactive”.

Consider `CC[C@H](C)/C=C(C)/C=C/C1=CC2=CC(=O)[C@]3(C)OC(=O)[C@@H](C(C)=O)[C@@H]3C2=CO1`, for which the Potency result is “inactive”.

As to `C/C=C/[C@@H]1C=C[C@@H]2C[C@H](C)CC[C@H]2[C@]1(C)/C(O)=C1/C(=O)[C@@H](CO)N(C)C1=O`, the Potency result is “inactive”.

In the case of `CC(=O)O[C@@H]1CC2C(/C=C(\C)C(=O)[C@@]3(O)C[C@@H](C)[C@H](OC(=O)c4ccccc4)C3/C=C/1C)C2(C)C` (some centres undefined), the Potency result is “inactive”.

As to `Cn1ncc(Cl)c1-c1cc(C(=O)N[C@H](CN)Cc2ccc(F)c(F)c2)oc1Cl`, the Potency entry is “inactive”.
